# Data taken from publication PMC7862700, “An all-to-all approach to the identification of sequence-specific readers for epigenetic DNA modifications on cytosine”.
# Assays:
# Assay in all cases: DAPPL (digital affinity profiling via proximity ligation, sequencing); 10 mM Tris-HCl pH 7.5, 50 mM NaCl, 1 mM DTT, 4% glycerol, room temperature, 30 min; GST-TFs on glutathione beads, 16-mer random dsDNA library, 0.1% formaldehyde crosslink after washing; high values mean tight binding
# [1] = target: T1, FLI1 (Homo sapiens, UniProt Q01543 1-452); details: protein: recombinant; tags: N-terminal GST; dsDNA, one strand shown
# T1 sequence: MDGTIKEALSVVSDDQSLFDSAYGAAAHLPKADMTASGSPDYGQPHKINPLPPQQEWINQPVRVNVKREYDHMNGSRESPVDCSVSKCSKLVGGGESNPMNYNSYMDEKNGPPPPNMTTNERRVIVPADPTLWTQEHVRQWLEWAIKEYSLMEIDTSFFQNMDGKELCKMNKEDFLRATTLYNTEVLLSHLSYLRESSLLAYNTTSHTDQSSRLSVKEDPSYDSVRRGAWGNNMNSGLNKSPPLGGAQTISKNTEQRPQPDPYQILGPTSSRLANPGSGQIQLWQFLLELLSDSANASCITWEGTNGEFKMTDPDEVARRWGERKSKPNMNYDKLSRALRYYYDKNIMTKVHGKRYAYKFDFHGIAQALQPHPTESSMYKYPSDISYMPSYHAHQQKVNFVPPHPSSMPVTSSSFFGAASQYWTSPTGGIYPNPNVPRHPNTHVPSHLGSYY
# Outline: (§1)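 GST fusions of human transcription factors were expressed in yeast and captured with glutathione beads. Once given DNA barcodes and pooled alongside a tag-only sample, they were incubated for 30 min at room temperature with 200 nmole of a random double-stranded 16-mer DNA library in Tris/NaCl/DTT/glycerol buffer, then washed, crosslinked (0.1% formaldehyde), proximity-ligated, PCR-amplified and sequenced on an Illumina NextSeq500. The binding signal of each hexamer is its read frequency for a factor divided by its frequency for the tag-only sample.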
# [2] = target: T2, ELK1 (Homo sapiens, UniProt P19419 1-428); details: protein: recombinant; tags: N-terminal GST; dsDNA, one strand shown
# T2 sequence: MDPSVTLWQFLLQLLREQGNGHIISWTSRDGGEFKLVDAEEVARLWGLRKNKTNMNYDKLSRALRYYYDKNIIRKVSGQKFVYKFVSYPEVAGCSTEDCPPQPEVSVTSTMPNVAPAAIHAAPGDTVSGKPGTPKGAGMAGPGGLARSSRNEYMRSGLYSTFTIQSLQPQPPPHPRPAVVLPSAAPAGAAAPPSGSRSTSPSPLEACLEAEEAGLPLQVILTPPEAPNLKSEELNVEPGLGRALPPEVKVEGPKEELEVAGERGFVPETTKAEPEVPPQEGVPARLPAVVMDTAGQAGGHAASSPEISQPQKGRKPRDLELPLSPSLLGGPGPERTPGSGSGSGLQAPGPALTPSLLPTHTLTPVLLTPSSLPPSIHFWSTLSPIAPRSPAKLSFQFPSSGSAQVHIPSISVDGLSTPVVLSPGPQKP
# Outline: as §1
# [3] = target: T3, GABPA (Homo sapiens, UniProt Q06546 1-454); details: protein: recombinant; tags: N-terminal GST; dsDNA, one strand shown
# T3 sequence: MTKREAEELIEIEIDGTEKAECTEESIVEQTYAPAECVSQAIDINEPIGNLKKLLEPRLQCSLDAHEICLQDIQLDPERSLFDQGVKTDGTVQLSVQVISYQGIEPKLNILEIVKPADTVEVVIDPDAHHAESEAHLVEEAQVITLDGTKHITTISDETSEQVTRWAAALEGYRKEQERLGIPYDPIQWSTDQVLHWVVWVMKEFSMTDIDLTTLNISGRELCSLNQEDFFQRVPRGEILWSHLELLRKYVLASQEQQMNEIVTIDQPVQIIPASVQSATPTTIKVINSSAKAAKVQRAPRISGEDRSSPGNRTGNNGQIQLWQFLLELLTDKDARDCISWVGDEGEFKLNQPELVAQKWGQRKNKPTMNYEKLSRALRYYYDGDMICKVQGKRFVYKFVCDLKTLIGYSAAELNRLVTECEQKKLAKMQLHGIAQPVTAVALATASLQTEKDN
# Outline: as §1
# [4] = target: T4, ERG (Homo sapiens, UniProt P11308 1-479); details: protein: recombinant; tags: N-terminal GST; dsDNA, one strand shown
# T4 sequence: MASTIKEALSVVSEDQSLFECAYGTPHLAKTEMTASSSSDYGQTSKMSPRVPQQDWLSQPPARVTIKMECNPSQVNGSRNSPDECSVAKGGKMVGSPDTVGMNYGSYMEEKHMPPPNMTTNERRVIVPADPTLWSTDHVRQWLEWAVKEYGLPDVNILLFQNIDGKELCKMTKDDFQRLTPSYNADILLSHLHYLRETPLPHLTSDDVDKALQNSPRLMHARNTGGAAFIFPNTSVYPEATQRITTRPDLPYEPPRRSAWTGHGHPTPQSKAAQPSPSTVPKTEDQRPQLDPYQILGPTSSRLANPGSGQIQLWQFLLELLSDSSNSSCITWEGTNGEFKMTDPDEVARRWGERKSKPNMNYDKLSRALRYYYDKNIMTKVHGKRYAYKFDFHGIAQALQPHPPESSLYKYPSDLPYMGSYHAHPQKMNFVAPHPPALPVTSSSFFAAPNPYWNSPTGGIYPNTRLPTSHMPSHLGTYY
# Outline: as §1
# [5] = target: ELF1 (Homo sapiens, UniProt P32519 1-619); details: protein: recombinant; tags: N-terminal GST; dsDNA, one strand shown
# Sequence of ELF1 (P32519 whole entry): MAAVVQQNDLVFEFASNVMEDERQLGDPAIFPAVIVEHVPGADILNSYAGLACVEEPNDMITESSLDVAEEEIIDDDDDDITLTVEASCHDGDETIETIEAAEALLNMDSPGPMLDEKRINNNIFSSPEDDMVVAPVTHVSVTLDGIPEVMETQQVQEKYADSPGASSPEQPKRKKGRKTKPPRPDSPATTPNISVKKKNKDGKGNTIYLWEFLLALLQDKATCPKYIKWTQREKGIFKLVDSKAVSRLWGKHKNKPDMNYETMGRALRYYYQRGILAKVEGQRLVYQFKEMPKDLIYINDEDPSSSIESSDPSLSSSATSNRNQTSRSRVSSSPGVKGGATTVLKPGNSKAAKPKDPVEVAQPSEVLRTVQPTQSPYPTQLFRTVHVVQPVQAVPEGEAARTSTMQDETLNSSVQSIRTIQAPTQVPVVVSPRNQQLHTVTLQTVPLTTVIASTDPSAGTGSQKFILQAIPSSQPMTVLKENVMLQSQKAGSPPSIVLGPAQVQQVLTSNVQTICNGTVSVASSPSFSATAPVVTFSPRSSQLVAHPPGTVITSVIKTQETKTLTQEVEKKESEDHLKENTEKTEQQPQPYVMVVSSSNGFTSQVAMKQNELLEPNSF
# Outline: as §1
# [6] = target: T5, EHF (Homo sapiens, UniProt Q9NZC4 1-300); details: protein: recombinant; tags: N-terminal GST; dsDNA, one strand shown
# T5 sequence: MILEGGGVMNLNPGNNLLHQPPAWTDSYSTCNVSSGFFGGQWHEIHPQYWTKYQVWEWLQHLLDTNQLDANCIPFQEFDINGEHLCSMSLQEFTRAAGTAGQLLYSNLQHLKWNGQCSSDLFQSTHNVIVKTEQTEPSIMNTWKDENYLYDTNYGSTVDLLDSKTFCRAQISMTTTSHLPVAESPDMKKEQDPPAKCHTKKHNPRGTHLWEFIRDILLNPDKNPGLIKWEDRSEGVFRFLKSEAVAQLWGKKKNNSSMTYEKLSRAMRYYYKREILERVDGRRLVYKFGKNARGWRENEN
# Outline: as §1
# [7] = target: SPI1 (Homo sapiens, UniProt P17947 1-270); details: protein: recombinant; tags: N-terminal GST; dsDNA, one strand shown
# Outline: as §1
# [8] = target: SPIB (Homo sapiens, UniProt Q01892 1-262); details: protein: recombinant; tags: N-terminal GST; dsDNA, one strand shown
# Sequence of SPIB (Q01892 whole entry): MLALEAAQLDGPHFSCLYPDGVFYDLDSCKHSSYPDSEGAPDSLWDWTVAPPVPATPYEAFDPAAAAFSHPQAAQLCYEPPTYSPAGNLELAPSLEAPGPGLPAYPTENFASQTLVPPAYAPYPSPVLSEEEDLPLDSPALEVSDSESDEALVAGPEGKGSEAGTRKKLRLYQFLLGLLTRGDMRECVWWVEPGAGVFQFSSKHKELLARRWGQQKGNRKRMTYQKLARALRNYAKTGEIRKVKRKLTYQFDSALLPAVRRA
# Outline: as §1
# [9] = target: T6, ELK3 (Homo sapiens, UniProt P41970 1-407); details: protein: recombinant; tags: N-terminal GST; dsDNA, one strand shown
# T6 sequence: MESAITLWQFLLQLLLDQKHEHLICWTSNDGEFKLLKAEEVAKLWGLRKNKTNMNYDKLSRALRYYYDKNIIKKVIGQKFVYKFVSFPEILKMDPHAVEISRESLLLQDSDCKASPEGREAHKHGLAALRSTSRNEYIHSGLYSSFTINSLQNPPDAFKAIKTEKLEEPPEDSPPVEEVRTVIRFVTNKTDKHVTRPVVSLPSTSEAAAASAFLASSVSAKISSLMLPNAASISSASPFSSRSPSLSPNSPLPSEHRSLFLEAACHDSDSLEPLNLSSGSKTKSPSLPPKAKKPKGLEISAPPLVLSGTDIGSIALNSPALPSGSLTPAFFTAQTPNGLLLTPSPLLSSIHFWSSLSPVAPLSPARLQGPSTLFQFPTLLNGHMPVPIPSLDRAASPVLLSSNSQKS
# Outline: as §1
# [10] = target: T7, FEV (Homo sapiens, UniProt Q99581 1-238); details: protein: recombinant; tags: N-terminal GST; dsDNA, one strand shown
# T7 sequence: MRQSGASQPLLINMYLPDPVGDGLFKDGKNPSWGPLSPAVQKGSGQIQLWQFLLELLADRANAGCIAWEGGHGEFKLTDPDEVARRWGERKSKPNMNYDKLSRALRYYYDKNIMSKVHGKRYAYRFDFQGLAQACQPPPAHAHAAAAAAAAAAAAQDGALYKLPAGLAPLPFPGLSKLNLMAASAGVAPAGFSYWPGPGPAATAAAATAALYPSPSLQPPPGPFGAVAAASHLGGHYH
# Outline: as §1
# [11] = target: ETV5 (Homo sapiens, UniProt P41161 1-510); details: protein: recombinant; tags: N-terminal GST; dsDNA, one strand shown
# Sequence of ETV5 (P41161 whole entry): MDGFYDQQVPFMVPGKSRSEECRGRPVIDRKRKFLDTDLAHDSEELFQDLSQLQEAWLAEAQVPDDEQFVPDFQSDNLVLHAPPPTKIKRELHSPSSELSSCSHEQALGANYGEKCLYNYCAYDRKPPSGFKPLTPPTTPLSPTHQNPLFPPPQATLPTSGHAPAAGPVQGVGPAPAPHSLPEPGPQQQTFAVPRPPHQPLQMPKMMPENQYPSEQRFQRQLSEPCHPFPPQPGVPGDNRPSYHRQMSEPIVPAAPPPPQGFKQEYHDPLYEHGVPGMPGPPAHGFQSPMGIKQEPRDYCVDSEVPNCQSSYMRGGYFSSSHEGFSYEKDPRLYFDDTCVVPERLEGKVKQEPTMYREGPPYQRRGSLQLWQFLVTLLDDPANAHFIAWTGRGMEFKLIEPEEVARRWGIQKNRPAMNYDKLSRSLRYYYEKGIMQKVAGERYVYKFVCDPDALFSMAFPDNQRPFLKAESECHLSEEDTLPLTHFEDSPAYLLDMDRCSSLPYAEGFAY
# Outline: as §1
# [12] = target: HSF1 (Homo sapiens, UniProt Q00613 1-529); details: protein: recombinant; tags: N-terminal GST; chain copies: 3; dsDNA, one strand shown
# Sequence of HSF1 (Q00613 whole entry): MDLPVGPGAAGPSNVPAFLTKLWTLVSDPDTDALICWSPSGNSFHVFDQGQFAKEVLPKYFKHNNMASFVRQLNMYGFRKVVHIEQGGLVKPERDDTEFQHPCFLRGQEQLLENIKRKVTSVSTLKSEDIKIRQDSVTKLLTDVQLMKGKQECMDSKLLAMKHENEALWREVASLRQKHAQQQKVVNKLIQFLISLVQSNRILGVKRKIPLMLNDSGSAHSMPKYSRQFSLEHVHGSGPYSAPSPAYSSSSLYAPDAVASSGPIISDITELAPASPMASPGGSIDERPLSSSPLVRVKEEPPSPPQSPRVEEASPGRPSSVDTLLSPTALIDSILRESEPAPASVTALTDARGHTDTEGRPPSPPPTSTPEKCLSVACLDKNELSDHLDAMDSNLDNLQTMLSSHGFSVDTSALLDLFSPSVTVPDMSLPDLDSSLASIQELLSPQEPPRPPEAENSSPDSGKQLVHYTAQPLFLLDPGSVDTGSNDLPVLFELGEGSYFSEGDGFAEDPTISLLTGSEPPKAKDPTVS
# Outline: as §1
# [13] = target: T8, SPIC (Homo sapiens, UniProt Q8N5J4 1-248); details: protein: recombinant; tags: N-terminal GST; dsDNA, one strand shown
# T8 sequence: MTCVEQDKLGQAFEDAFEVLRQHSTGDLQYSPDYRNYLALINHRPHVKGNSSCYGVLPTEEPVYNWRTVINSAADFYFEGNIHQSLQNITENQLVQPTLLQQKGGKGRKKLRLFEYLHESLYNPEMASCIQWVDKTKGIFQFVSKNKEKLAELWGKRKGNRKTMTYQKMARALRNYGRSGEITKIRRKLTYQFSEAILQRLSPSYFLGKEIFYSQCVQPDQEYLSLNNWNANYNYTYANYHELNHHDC
# Outline: as §1
# [14] = target: ELF4 (Homo sapiens, UniProt Q99607 1-663); details: protein: recombinant; tags: N-terminal GST; dsDNA, one strand shown
# Sequence of ELF4 (Q99607 whole entry): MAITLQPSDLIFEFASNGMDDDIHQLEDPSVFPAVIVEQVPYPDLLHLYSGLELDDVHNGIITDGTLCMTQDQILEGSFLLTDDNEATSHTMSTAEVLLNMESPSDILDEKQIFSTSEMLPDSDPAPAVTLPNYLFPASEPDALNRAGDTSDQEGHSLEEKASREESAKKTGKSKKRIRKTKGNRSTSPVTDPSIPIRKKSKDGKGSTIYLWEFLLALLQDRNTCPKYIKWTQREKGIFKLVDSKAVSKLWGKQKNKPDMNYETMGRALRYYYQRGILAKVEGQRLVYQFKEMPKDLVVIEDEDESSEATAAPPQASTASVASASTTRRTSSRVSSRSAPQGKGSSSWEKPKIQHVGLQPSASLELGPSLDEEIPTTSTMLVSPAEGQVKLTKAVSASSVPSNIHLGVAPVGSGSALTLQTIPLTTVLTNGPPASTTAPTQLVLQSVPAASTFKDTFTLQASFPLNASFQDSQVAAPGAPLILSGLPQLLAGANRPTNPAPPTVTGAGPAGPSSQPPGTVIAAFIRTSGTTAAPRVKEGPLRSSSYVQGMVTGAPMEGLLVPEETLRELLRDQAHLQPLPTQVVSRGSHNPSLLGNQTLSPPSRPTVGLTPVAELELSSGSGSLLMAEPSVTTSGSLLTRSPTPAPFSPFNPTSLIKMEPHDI
# Outline: as §1
# [15] = target: T9, ELK4 (Homo sapiens, UniProt P28324-2 1-405); details: protein: recombinant; tags: N-terminal GST; dsDNA, one strand shown
# T9 sequence: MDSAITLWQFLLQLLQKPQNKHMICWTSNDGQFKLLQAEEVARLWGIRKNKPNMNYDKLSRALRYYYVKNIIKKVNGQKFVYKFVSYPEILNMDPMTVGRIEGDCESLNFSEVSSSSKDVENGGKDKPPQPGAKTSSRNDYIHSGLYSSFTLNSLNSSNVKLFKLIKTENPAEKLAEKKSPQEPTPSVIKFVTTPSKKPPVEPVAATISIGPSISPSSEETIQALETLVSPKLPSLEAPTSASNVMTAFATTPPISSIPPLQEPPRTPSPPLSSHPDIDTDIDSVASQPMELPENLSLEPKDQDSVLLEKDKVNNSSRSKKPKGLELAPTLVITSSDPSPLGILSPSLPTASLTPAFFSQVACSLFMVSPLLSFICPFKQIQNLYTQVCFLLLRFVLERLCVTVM
# Outline: as §1
# [16] = target: T10, ETV2 (Homo sapiens, UniProt O00321 1-342); details: protein: recombinant; tags: N-terminal GST; dsDNA, one strand shown
# T10 sequence: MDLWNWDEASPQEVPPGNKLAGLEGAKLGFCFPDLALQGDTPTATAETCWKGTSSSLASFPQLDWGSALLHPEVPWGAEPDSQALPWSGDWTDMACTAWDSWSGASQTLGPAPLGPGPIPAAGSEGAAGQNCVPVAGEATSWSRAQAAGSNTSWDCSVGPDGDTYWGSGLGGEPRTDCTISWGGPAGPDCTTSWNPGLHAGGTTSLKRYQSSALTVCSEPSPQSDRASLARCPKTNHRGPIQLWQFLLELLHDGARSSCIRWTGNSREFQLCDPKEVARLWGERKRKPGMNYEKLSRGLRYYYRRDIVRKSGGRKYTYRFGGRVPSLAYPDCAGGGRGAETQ
# Outline: as §1
# [17] = target: T11, ELF3 (Homo sapiens, UniProt P78545 1-371); details: protein: recombinant; tags: N-terminal GST; dsDNA, one strand shown
# T11 sequence: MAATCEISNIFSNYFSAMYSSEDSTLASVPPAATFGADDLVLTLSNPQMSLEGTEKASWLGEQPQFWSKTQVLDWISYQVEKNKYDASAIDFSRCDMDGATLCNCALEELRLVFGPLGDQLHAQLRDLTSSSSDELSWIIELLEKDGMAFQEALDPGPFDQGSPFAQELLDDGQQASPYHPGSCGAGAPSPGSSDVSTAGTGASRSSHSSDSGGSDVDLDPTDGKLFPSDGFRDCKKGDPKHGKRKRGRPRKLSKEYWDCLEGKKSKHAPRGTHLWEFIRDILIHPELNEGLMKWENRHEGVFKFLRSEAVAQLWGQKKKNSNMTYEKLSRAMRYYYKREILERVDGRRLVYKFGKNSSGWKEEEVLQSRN
# Outline: as §1
# [18] = target: CRX (Homo sapiens, UniProt O43186 1-299); details: protein: recombinant; tags: N-terminal GST; dsDNA, one strand shown
# Sequence of CRX (O43186 whole entry): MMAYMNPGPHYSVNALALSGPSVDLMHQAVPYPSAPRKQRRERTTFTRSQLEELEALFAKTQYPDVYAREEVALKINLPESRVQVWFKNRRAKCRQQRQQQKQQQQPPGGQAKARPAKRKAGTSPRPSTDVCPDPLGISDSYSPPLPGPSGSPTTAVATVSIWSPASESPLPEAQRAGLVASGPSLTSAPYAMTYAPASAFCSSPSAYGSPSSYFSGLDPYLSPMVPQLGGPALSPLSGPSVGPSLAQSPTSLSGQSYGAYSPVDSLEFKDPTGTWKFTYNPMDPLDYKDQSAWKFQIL
# Outline: as §1
# [19] = target: ETV1 (Homo sapiens, UniProt P50549 1-477); details: protein: recombinant; tags: N-terminal GST; dsDNA, one strand shown
# Sequence of ETV1 (P50549 whole entry): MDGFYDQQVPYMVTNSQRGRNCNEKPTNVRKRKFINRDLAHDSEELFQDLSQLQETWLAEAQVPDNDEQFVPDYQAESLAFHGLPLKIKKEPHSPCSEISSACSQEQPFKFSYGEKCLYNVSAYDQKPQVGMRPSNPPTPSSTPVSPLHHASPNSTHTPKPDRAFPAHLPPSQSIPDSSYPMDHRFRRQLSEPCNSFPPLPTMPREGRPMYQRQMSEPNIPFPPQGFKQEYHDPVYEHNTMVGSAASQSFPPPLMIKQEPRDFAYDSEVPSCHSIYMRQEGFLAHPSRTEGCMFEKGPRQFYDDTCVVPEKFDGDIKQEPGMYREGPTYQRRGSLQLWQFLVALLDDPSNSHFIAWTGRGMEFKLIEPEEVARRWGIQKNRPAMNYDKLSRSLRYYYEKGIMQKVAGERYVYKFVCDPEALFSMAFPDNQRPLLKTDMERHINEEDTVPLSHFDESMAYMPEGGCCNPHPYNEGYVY
# Outline: as §1
sequence,measurement,setting,value
ACTTTC,binding signal,[1],"1.55 fold enrichment (6-mer frequency, TF over GST control)"
same,binding signal,[2],"1.65 fold enrichment (6-mer frequency, TF over GST control)"
same,binding signal,[3],"1.59 fold enrichment (6-mer frequency, TF over GST control)"
same,binding signal,[4],"1.46 fold enrichment (6-mer frequency, TF over GST control)"
same,binding signal,[5],"1.63 fold enrichment (6-mer frequency, TF over GST control)"
same,binding signal,[6],"1.59 fold enrichment (6-mer frequency, TF over GST control)"
same,binding signal,[7],"1.66 fold enrichment (6-mer frequency, TF over GST control)"
same,binding signal,[8],"1.7 fold enrichment (6-mer frequency, TF over GST control)"
same,binding signal,[9],"1.62 fold enrichment (6-mer frequency, TF over GST control)"
same,binding signal,[10],"1.49 fold enrichment (6-mer frequency, TF over GST control)"
same,binding signal,[11],"1.65 fold enrichment (6-mer frequency, TF over GST control)"
same,binding signal,[12],"2.49 fold enrichment (6-mer frequency, TF over GST control)"
same,binding signal,[13],"1.6 fold enrichment (6-mer frequency, TF over GST control)"
same,binding signal,[14],"1.53 fold enrichment (6-mer frequency, TF over GST control)"
same,binding signal,[15],"1.86 fold enrichment (6-mer frequency, TF over GST control)"
same,binding signal,[16],"1.62 fold enrichment (6-mer frequency, TF over GST control)"
same,binding signal,[17],"1.6 fold enrichment (6-mer frequency, TF over GST control)"
same,binding signal,[18],"1.63 fold enrichment (6-mer frequency, TF over GST control)"
same,binding signal,[19],"1.7 fold enrichment (6-mer frequency, TF over GST control)"
